According to PubChem BioAssay:
Calls of active or inactive are those of the source.

Legend:
[1] = system: PRMT1 (protein arginine N-methyltransferase 1); assay: PRMT1 binders on small-molecule microarrays, primary screen, biochemical, small-molecule microarray, 635 nm fluorescence (AID 1088); details: small-molecule microarray binding, higher = more signal;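 further: binding of Prmt1 protein to compounds spotted on small-molecule microarray slides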
[2] = yeast growth modulation, basal conditions, primary screen, YJM789 clinical isolate, OD600, 24 h (AID 1089);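 further: growth of clinical yeast isolate S. cerevisiae YJM 789 seeded 1000 cells per well; test concentration not given here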; details: S. cerevisiae YJM789 growth, higher = more signal, called active from +8 up or from −8 down
[3] = fission yeast growth modulation, primary screen, strain 972, OD600, 24 h, no modulator (AID 1090);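 further: basal condition with compound alone and no growth modifier present; test concentration not given here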; details: S. pombe 972 growth, higher = more signal, called active from +8 up or from −8 down
[4] = S. cerevisiae growth modulation with rapamycin, primary screen, strain BY4716, OD600, 96 h (AID 1091); details: higher = more signal, called active from +8 up or from −8 down; further: test concentration not given here
[5] = molecular target: Torsin-1A-interacting protein 2 (Homo sapiens) (UniProt Q8NFQ8); assay: LULL1 binders on small-molecule microarray, primary screen, cell lysate, human LULL1 lysate, 635/667 nm fluorescence (AID 1092); details: hLULL1 lysate binding, 635 nm fluorescence, higher = more signal;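 further: probe is lysate of COS7 cells overexpressing human LULL1; score merges per-feature 667 nm fluorescence with signal-to-noise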
[6] = E. coli growth modulation, two-sided OD650, primary screen, E. coli filamentation project, strain DRC41, 24 h (AID 1093); details: OD650, 24 h, higher = more signal, called active from +8 up or from −8 down;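 further: MC1000 strain lacking acrAB efflux and sulA so SOS filamentation is blocked; test concentration not given here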
[7] = small-molecule microarray binders of probe aLefty2, primary screen, biochemical, biotinylated probe, 635/667 nm fluorescence (AID 1094); details: higher = more signal;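 further: score merges spot fluorescence near 667 nm with spot signal-to-noise ratio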
[8] = system: Noggin (protein binding on small-molecule microarray); assay: Noggin binders on small-molecule microarray, primary screen, biochemical, 635/667 nm fluorescence (AID 1095); details: 635 nm fluorescence, higher = more signal;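 further: score merges 667 nm feature fluorescence with signal to noise over triplicate slides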
[9] = molecular target: Neurogenic locus notch homolog protein 3 (Homo sapiens) (UniProt Q9UM47); assay: NOTCH3 binders on small-molecule microarray, primary screen, biochemical, 635/667 nm fluorescence (AID 1096); details: NOTCH3 binding, 635 nm fluorescence, higher = more signal
[10] = small-molecule microarray binders of probe aEGFR, primary screen, biochemical, biotinylated probe, 635/667 nm fluorescence (AID 1097); details: higher = more signal;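 further: probe is a biotinylated anti-EGFR antibody binding compounds printed on slides; score combines fluorescence near 667 nm and signal to noise of each spot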
[11] = system: Plasmodium falciparum Sir2 (PF13_0152, Sir2A); assay: pfSir2 binders on small-molecule microarrays, primary screen, biochemical, small-molecule microarray, 635 nm fluorescence (AID 1098); details: small-molecule microarray binding, fluorescence 635 nm; higher = more signal;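 further: score merges spot fluorescence intensity with its signal-to-noise ratio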
[12] = small-molecule microarray binders of probe aDKK1, primary screen, biochemical, biotinylated probe, 635/667 nm fluorescence (AID 1099); details: higher = more signal;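 further: score merges 667nm spot fluorescence with signal to noise across triplicate slides; reference of the scale not given here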
[13] = small-molecule microarray binders of probe aCHRDL2, primary screen, biochemical, biotinylated probe, 635/667 nm fluorescence (AID 1100); details: higher = more signal
[14] = splicing luciferase reporter signal modulators, primary screen, spliceosome inhibition project, cell-based, HEK293, splice +/- reporter (AID 1101); details: luminescence, 24 h, higher = more signal, called active from +8 up or from −8 down;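 further: HEK293 cells carrying a splicing-competent luciferase reporter gene; test concentration not given here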
[15] = molecular target: Fibroblast growth factor 10 (Homo sapiens) (UniProt O15520); assay: FGF10 binders on small-molecule microarrays, primary screen, biochemical, small-molecule microarray, 635 nm fluorescence (AID 1102); details: FGF10 binding, fluorescence 635 nm, higher = more signal
[16] = system: glycogen synthase kinase-3 (GSK3A per assay name; protocol says GSK3B); assay: GSK3 binders on small-molecule microarrays, primary screen, biochemical, small-molecule microarray, 635 nm fluorescence, GSK3A (AID 1103); details: small-molecule microarray binding, fluorescence 635 nm; higher = more signal; further: the record names both GSK3A and GSK3B
[17] = molecular target: Epidermal growth factor receptor (Homo sapiens) (UniProt P00533); assay: EGFR binders on small-molecule microarrays, primary screen, biochemical, small-molecule microarray, 635 nm fluorescence (AID 1104); details: EGFR binding, higher = more signal;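 further: score merges 667 nm emission intensity with spot signal to noise over triplicate slides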
[18] = molecular target: Follistatin-related protein 3 (Homo sapiens) (UniProt O95633); assay: FSTL3 binders on small-molecule microarrays, primary screen, biochemical, small-molecule microarray, 635 nm fluorescence (AID 1105); details: FSTL3 binding, higher = more signal;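 further: score merges emission near 667 nm and signal to noise per printed spot across three slides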
[19] = molecular target: Dickkopf-related protein 1 (Homo sapiens) (UniProt O94907); assay: DKK1 binders on small-molecule microarrays, primary screen, biochemical, small-molecule microarray, 635 nm fluorescence scan (AID 1106); details: DKK1 binding, higher = more signal;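 further: score merges emission near 667 nm with signal to noise over three replicate slides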
[20] = system: Inhibin beta A chain (activin A); assay: INHBA (activin A) binders on microarrays, primary screen, biochemical, small-molecule microarray, 635 nm fluorescence scan (AID 1107); details: small-molecule microarray binding, higher = more signal;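 further: mouse activin A protein probed at 4.33 µg/mL on printed slides; score merges bound-protein fluorescence near 667 nm with spot signal-to-noise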

Sequence of Neurogenic locus notch homolog protein 3 (Homo sapiens) (Q9UM47 whole entry, looked up): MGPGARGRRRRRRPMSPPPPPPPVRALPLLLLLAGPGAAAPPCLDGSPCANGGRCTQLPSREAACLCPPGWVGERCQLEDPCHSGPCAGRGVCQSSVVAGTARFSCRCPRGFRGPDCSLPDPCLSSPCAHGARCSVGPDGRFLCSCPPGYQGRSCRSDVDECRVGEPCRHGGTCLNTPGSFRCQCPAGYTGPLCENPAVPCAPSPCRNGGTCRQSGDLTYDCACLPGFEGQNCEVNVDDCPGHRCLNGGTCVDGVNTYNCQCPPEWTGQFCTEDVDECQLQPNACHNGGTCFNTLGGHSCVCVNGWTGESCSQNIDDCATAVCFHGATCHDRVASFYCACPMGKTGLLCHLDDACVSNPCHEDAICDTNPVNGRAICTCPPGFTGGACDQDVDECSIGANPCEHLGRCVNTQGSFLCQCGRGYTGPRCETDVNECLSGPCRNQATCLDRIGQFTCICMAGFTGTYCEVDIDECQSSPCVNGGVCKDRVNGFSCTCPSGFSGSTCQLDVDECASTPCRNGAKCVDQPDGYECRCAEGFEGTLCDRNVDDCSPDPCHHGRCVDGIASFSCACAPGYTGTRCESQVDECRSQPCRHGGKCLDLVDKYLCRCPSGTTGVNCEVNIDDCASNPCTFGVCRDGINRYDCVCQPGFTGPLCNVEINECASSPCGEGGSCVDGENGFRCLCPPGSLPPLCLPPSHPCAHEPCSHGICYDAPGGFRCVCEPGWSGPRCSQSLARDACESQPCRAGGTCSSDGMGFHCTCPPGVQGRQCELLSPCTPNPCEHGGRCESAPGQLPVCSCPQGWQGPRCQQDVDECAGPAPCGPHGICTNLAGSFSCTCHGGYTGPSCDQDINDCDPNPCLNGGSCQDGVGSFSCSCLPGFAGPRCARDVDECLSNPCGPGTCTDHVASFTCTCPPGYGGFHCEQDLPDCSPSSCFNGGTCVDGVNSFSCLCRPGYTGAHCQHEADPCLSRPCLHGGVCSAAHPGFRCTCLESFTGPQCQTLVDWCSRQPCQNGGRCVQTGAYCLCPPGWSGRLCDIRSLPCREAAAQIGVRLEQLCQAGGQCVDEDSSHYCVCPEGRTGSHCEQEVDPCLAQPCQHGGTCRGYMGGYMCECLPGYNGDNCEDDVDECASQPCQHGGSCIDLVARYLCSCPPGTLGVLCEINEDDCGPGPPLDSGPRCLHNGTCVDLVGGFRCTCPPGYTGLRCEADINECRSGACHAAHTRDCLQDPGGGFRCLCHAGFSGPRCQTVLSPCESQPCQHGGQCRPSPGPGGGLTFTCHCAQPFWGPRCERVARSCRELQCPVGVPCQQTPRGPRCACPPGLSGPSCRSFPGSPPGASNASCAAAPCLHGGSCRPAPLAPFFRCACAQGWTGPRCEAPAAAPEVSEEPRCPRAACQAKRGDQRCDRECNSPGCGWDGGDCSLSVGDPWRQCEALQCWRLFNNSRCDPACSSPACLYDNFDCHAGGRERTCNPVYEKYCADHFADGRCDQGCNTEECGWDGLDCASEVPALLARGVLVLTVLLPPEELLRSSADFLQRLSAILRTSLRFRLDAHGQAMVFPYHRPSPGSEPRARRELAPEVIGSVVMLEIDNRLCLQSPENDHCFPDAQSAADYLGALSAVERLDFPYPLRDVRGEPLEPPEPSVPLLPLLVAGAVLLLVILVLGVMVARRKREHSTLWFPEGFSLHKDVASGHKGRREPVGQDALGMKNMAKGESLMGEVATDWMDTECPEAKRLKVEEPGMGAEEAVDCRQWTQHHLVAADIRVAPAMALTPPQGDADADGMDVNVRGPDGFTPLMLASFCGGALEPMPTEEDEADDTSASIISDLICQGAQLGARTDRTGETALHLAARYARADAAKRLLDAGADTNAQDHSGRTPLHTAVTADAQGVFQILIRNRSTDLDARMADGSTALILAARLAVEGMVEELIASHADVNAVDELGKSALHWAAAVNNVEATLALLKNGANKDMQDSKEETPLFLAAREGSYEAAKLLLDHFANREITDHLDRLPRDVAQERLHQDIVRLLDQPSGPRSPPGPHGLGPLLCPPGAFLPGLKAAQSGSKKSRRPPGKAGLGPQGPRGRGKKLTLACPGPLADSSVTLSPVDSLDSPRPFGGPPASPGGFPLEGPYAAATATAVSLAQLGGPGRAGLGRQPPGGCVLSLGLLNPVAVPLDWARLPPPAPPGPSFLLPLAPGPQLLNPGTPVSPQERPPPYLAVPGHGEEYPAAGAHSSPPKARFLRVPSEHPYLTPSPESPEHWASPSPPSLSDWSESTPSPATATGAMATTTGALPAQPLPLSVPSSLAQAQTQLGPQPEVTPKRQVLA
Sequence of Dickkopf-related protein 1 (Homo sapiens) (O94907 whole entry, looked up): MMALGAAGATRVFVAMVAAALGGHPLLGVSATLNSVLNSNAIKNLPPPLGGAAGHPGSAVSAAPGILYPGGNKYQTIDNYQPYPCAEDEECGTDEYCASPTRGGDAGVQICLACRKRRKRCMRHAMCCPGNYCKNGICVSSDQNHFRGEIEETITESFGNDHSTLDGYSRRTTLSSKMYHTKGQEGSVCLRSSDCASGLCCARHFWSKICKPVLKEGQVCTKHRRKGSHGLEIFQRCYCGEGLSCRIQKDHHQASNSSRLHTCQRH
Sequence of Fibroblast growth factor 10 (Homo sapiens) (O15520 whole entry, looked up): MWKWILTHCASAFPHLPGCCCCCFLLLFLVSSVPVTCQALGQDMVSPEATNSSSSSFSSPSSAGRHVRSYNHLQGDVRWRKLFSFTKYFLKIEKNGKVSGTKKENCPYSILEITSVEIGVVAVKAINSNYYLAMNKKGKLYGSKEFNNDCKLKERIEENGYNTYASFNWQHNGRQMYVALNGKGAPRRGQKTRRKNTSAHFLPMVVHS
Sequence of Epidermal growth factor receptor (Homo sapiens) (P00533 whole entry, looked up): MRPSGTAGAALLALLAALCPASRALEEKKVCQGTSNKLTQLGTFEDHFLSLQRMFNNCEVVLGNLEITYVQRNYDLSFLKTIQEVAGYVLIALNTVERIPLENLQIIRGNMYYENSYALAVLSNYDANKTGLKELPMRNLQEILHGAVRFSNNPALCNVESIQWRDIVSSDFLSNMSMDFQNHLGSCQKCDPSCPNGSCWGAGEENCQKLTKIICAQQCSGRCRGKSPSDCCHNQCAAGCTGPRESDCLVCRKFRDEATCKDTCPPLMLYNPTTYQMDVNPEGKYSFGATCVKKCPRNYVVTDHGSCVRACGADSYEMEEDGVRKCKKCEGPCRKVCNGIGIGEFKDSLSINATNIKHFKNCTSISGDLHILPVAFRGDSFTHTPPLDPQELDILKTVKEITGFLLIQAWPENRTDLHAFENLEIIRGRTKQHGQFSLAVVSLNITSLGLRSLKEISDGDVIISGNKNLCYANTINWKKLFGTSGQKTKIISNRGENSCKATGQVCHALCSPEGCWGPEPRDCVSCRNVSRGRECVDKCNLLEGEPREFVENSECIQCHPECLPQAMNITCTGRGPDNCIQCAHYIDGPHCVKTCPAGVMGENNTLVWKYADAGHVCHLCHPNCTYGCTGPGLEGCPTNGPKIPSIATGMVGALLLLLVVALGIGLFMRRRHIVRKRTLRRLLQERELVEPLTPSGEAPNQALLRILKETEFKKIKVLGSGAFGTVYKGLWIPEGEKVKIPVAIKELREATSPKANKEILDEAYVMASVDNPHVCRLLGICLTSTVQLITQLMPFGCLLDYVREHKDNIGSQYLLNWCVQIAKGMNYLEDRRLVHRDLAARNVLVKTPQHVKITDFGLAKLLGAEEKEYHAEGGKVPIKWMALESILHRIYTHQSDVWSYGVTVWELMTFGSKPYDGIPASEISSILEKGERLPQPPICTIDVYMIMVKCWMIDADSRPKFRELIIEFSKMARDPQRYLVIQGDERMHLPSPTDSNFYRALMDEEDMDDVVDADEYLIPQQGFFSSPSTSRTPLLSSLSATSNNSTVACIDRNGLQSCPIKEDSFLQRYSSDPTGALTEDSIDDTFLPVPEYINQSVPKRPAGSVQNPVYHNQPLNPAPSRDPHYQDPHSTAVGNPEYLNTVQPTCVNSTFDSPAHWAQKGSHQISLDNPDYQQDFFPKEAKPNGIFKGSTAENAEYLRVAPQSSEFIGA
Sequence of Torsin-1A-interacting protein 2 (Homo sapiens) (Q8NFQ8 whole entry, looked up): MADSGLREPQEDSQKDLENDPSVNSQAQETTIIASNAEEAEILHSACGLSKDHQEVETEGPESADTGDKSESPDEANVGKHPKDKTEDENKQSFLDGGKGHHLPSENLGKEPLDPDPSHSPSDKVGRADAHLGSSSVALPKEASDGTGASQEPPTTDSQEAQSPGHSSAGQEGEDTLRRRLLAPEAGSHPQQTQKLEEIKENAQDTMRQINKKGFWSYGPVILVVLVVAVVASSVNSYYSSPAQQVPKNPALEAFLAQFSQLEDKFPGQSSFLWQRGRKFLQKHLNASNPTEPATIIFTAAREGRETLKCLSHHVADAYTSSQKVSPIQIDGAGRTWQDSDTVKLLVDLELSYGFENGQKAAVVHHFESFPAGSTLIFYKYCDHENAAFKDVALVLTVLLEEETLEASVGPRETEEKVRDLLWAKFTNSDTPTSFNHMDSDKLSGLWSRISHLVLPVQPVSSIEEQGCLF
Sequence of Follistatin-related protein 3 (Homo sapiens) (O95633 whole entry, looked up): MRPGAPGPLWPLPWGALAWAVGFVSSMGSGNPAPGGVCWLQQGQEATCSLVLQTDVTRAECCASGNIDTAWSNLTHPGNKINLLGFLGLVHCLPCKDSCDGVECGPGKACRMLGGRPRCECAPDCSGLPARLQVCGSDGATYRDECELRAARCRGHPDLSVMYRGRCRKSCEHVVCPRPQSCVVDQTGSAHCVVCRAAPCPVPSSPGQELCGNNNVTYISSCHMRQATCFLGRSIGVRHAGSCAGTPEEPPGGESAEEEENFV

## O=C1O[C@@H](c2ccccc2)[C@@H](c2ccccc2)N2[C@@H](c3ccc(OCCO)cc3)[C@]3(C(=O)Nc4ccccc43)[C@@H](C(=O)Nc3nc4ccccc4s3)[C@H]12
[1]
  composite z-score: 1.53
[2]
  z-score: 1.46 (inactive)
[3]
  z-score: 1.15 (inactive)
[4]
  z-score: 2.44 (inactive)
[5]
  composite z-score: 3.34
[6]
  z-score: 0.344 (inactive)
[7]
  composite z-score: 0.321
[8]
  composite z-score: 1.3
[9]
  composite z-score: 1.11
[10]
  composite z-score: 0.224
[11]
  composite z-score: 1.66
[12]
  composite z-score: 0.738
[13]
  composite z-score: 0.478
[14]
  z-score: -0.876 (inactive)
[15]
  composite z-score: 1.31
[16]
  composite z-score: 1.07
[17]
  composite z-score: 0.528
[18]
  composite z-score: 1.15
[19]
  composite z-score: 0.651
[20]
  composite z-score: 0.411

## CC(C)C[C@@H]1NC(=O)[C@H]2C[C@@H](C(=O)NCCCCCNC(=O)CS)[C@@H](c3cccc(OCCO)c3)N2C1=O
[1]
  composite z-score: 1.53
[2]
  z-score: -0.454 (inactive)
[3]
  z-score: -0.267 (inactive)
[4]
  z-score: 0.0073 (inactive)
[5]
  composite z-score: 3.06
[6]
  z-score: -0.187 (inactive)
[7]
  composite z-score: 0.106
[8]
  composite z-score: 1.98
[9]
  composite z-score: 1.07
[10]
  composite z-score: 0.111
[11]
  composite z-score: 1.52
[12]
  composite z-score: -0.0356
[13]
  composite z-score: -0.003
[14]
  z-score: 0.684 (inactive)
[15]
  composite z-score: 1.03
[16]
  composite z-score: 1.32
[17]
  composite z-score: 1.08
[18]
  composite z-score: 1.36
[19]
  composite z-score: 1.44
[20]
  composite z-score: 1.25

## C=C(CCCC)C(=O)CC[C@H](OC(=O)c1cccnc1)c1cccc(OCCO)c1
[1]
  composite z-score: 1.3
[2]
  z-score: 1.61 (inactive)
[3]
  z-score: -0.86 (inactive)
[4]
  z-score: 1.13 (inactive)
[5]
  composite z-score: 1
[6]
  z-score: 0.241 (inactive)
[7]
  composite z-score: -0.141
[8]
  composite z-score: 0.257
[9]
  composite z-score: -0.139
[10]
  composite z-score: -0.0818
[11]
  composite z-score: 0.681
[12]
  composite z-score: -0.298
[13]
  composite z-score: 0.165
[14]
  z-score: 4.13 (inactive)
[15]
  composite z-score: 0.309
[16]
  composite z-score: -0.208
[17]
  composite z-score: -0.502
[18]
  composite z-score: -0.688
[19]
  composite z-score: -0.219
[20]
  composite z-score: 1.29

## COCCOC(=O)N1C(=O)[C@@]2(c3cc(C#CCCO)ccc31)[C@H](c1ccccc1OCCO)N1[C@H](c3ccccc3)[C@H](c3ccccc3)OC(=O)[C@H]1[C@@H]2C(=O)N1CCN(c2ncccn2)CC1
[1]
  composite z-score: 1.54
[2]
  z-score: 1.24 (inactive)
[3]
  z-score: 1.08 (inactive)
[4]
  z-score: 3.94 (inactive)
[5]
  composite z-score: 2.32
[6]
  z-score: -0.27 (inactive)
[7]
  composite z-score: 0.571
[8]
  composite z-score: 0.725
[9]
  composite z-score: 1.03
[10]
  composite z-score: 0.339
[11]
  composite z-score: 0.55
[12]
  composite z-score: 0.75
[13]
  composite z-score: 0.537
[14]
  z-score: -0.381 (inactive)
[15]
  composite z-score: 0.74
[16]
  composite z-score: 1.22
[17]
  composite z-score: 0.965
[18]
  composite z-score: 1.39
[19]
  composite z-score: 0.682
[20]
  composite z-score: 0.617

## C=CCNC(=O)[C@@H]1[C@H]2C(=O)O[C@H](c3ccccc3)[C@H](c3ccccc3)N2[C@H](c2ccc(OCCO)cc2)[C@@]12C(=O)Nc1ccccc12
[1]
  composite z-score: 1.55
[2]
  z-score: -1.2 (inactive)
[3]
  z-score: 0.406 (inactive)
[4]
  z-score: 2.21 (inactive)
[5]
  composite z-score: 2.46
[6]
  z-score: 0.462 (inactive)
[7]
  composite z-score: -0.175
[8]
  composite z-score: 1.28
[9]
  composite z-score: 1.09
[10]
  composite z-score: -0.197
[11]
  composite z-score: 1.06
[12]
  composite z-score: 0.454
[13]
  composite z-score: -0.0808
[14]
  z-score: -0.0935 (inactive)
[15]
  composite z-score: 0.772
[16]
  composite z-score: 0.839
[17]
  composite z-score: 0.254
[18]
  composite z-score: 0.774
[19]
  composite z-score: 0.228
[20]
  composite z-score: 0.344
